From PubChem BioAssay come the findings set out here.

Sequence of Torsin-1A (Homo sapiens) (O14656 whole entry, looked up): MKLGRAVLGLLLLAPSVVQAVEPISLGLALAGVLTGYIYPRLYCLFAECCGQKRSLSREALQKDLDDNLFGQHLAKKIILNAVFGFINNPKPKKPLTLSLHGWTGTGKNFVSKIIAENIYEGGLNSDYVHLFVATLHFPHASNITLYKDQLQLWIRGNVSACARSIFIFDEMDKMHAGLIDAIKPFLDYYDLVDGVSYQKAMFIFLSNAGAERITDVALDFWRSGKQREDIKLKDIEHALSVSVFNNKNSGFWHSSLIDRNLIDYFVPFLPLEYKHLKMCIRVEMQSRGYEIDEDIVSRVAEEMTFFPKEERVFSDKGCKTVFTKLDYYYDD

The experiment has as its target Torsin-1A (Homo sapiens) (UniProt O14656). The experiment is described as follows: small-molecule binders of mutant TOR1A in lysate, primary screen, cell lysate, small-molecule microarray, COS7 lysate, 635/667 nm fluorescence (AID 1150).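 Further: score pools 667 nm emission and signal to noise measuring lysate protein binding.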 The following applies: COS7 hTOR1A mutant lysate, 635 nm fluorescence, higher = more signal.
Turning to `COc1ccc([Si](C)(C)[C@@H]2[C@@H](CCO)O[C@]3(C(=O)N(Cc4cccc(N5CCOC5=O)c4)c4ccccc43)[C@H]2C)cc1`, the composite z-score stood at 0.226.
The compound `COCCOC(=O)N1C(=O)[C@@]2(c3ccccc31)[C@H](C(N)=O)[C@H]1C(=O)O[C@H](c3ccccc3)[C@H](c3ccccc3)N1[C@@H]2c1ccc(O)cc1` yielded a composite z-score of 0.779.
`O=C1C[C@@](C(=O)NCc2ccccc2)(c2ccc([N+](=O)[O-])cc2)[C@@H](c2ccc(CO)cc2)N1CC12CC3CC(CC(C3)C1)C2` yielded a composite z-score of 0.368.
With `COCC(=C=CC[C@H](O)c1cccc(OCCO)c1)CCO`, the composite z-score is -0.434.
In the case of `COCCCNC(=O)[C@@]1(Cc2ccccc2CN=[N+]=[N-])N=C(c2ccc(OCCCO)cc2)O[C@H]1c1ccccc1CN=[N+]=[N-]`, the composite z-score was determined as 0.511.
`COC(=O)[C@]1(Cc2ccccc2)N=C(c2ccc(OCCCO)cc2)O[C@@H]1c1ccccc1N=[N+]=[N-]` came in with a composite z-score of 0.0366.
Next, `COC(=O)[C@@]1(Cc2ccc(F)cc2)[C@H]2c3cc(C(=O)N(C)C)n(Cc4ccc(C)o4)c3C[C@H]2CN1C(=O)c1ccccc1`: 4.51; `CC(C)=CCCC(C)=CC(O)C1C=CC2C(=O)N(c3ccccc3)C(=O)C2N1Nc1ccc(C(C)C)cc1` (configuration not stated): -0.151.
The compound `COc1ccccc1CN1C(=O)c2ccccc2[C@@H](C(=O)NCc2ccccc2)[C@@H]1c1ccc(CO)cc1` yielded a composite z-score of 0.48.
In the case of `CC#CC(=O)Oc1ccc(Br)cc1C=CC(=O)OCC` it was -0.329.
For `O=C(NC1CC1)[C@@H]1c2ccccc2C(=O)N(C2Cc3ccccc3C2)[C@H]1c1ccc(CO)cc1`, the composite z-score was 1.28.
In the case of `COCCCNC(=O)[C@@H]1c2ccccc2C(=O)N(Cc2ccccc2OC)[C@H]1c1ccc(CO)cc1` it was -0.206.
